# Activity calls are given as the source filed them. Calls come from the whole dose curve; as a rule, active = well fitted activation curve with a large enough effect; inconclusive = small, poorly fitted or top-dose-only effect; inactive = no such curve, though single readings can be large or run the other way.
# Assay: Confirmatory qHTS for Identification of Small Molecule Activators of Huntingtin-Antisense Promoter Activity
# Conditions: HEK293 HTT-AS promoter firefly luciferase reporter, 24 h; series mostly up to 57.5 µM; activity change, positive = activation: at the top concentration
# Method in brief: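 Plated reporter HEK293 cells (24 h) received library compounds at up to 57.5 uM final or 50 uM PTC124, incubated 24 h at 37C; firefly luciferase luminescence was then recorded with Dual-Glo reagent.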
# Potency is the fitted concentration of half-maximal effect.
SMILES,"activity change, positive = activation",Potency
Cn1c(Oc2ccc(F)cc2)nc2c1c(=O)n(Cc1ccccc1Cl)c(=O)n2C,-49.8% (inactive),–
NC(=O)Nc1cc(-c2ccc(CN3CCOCC3)cc2)sc1C(N)=O,–,23.9 µM (active)
CCOc1ccc(S(=O)(=O)N(C(C)=O)c2ccc3oc(C)c(C(=O)OC)c3c2)cc1,-92.6% (inactive),–
COc1ccc(-c2nc(N3CCOCC3)c3sc(CN(C)c4ncc(C(=O)NO)cn4)cc3n2)cn1,2.64% (inactive),–
CC(=O)c1c(C)oc2ccc(N(C(=O)c3ccncc3)S(=O)(=O)c3ccc(F)cc3C)cc12,-60.5% (inactive),–
Cc1cccc(CS(=O)(=O)Cc2ccc(C(=O)NCc3ccc(Cl)cc3)o2)c1,-44.7% (inactive),–
O=C(NCC(c1ccc2c(c1)OCO2)N1CCN(c2ccccc2)CC1)c1ccc(F)c(F)c1 (centres undefined),-34.9% (inactive),–
COC(=O)c1c(C)oc2ccc(N(C(=O)c3ccncc3)S(=O)(=O)c3cc(C)ccc3C)cc12,-90.5% (inactive),–
O=C(Nc1ccc(F)cc1F)c1ccc2c(c1)CCN2S(=O)(=O)c1ccc(Cl)cc1,-22.6% (inactive),–
CCOc1ccccc1CNC(=O)C(CC)n1nc(C)c2c(C)n(-c3ccccc3)nc2c1=O (centres undefined),-42.6% (inactive),–
CCOC(=O)c1cc(-c2ccccc2)n(-c2cccc(C(=O)Nc3cccc(F)c3)c2)c1C,-23.3% (inactive),–
CCOc1ccc(C(=O)NCc2ccc3c(c2)CCN3C(=O)c2ccccc2)cc1,-14.1% (inactive),–
CCOC(=O)c1oc2c(c1C)-c1nn(Cc3ccc(Cl)cc3)cc1CC2,-14.9% (inactive),–
OCCCn1c(-c2ccc(F)cc2)csc1=Nc1ccc(F)cc1,-26% (inactive),–
CCc1ccc(NC(=O)c2cc(S(=O)(=O)N3CCCCCC3)ccc2F)cc1,-22.9% (inactive),–
COc1cccc(C(=O)Nc2nc(-c3nnn(-c4cccc(Cl)c4C)c3C)ns2)c1,-52.1% (inactive),–
CC(C)Oc1ccc(CNC(=O)C2CCN(C(=O)N3CCOc4ccc(Cl)cc43)CC2)cc1,-46.3% (inactive),–
CCOc1ccc(-n2ccnc2SCC(=O)Nc2ccc3c(c2)OCO3)cc1,-57.7% (inactive),–
COc1ccc(CCNC(=O)c2ccc3c(c2)N(Cc2ccc(F)cc2)CCS3)cc1OC,-33.8% (inactive),–
COc1ccc(N2CCN(C(=O)c3cc4c(-c5ccccc5F)nn(C)c4s3)CC2)cc1,-59.8% (inactive),–
CCN1C(=O)c2ccccc2Sc2ccc(NC(=O)Nc3ccccc3OC)cc21,-26.7% (inactive),–
CCOC(=O)c1ccc(Nc2nc3nonc3nc2Nc2cccc(C)c2C)cc1,-92.9% (inactive),–
Cc1ccc(C)c(N2CCN(CCCNC(=O)c3cnn(-c4ccccc4Cl)c3C3CCN(C(=O)OC(C)(C)C)CC3)CC2)c1,-36.6% (inactive),–
O=C(CN1C(=O)C2(SCC(=O)N2c2ccc(F)c(F)c2)c2ccccc21)Nc1cccc(Cl)c1 (centres undefined),-40.2% (inactive),–
